From PubChem BioAssay (NCI)
About 79,000 compounds went through this panel and 15% of them were active in at least one assay; those are over-represented in the sample as a whole. Active and inactive are the calls of the source. No stated cut-off is given here; in the data, active means growth inhibition above about 70%; inactive means the rest.

Columns and labels:
[1] = NCI Yeast Anticancer Drug Screen. Data for the wt1 strain (AID 149);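 further: 0% = growth of vehicle-treated wt1 cultures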; conditions: S. cerevisiae wt1 strain (SPY 50644) growth inhibition, stronger effect = higher value
In short: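 Readout: yeast growth inhibition, normalised to vehicle controls, in the wt1 strain exposed to test compounds.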

[2] = NCI Yeast Anticancer Drug Screen. Data for the rad50EPP+ strain (AID 151);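 further: 0% = growth of vehicle-treated control cultures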; conditions: S. cerevisiae rad50 mutant strain, stronger effect = higher value
In short: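 Yeast strain carrying rad50 alteration (rad50EPP+) exposed to compounds; growth inhibition measured relative to vehicle-treated controls.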

[3] = NCI Yeast Anticancer Drug Screen. Data for the mgt1 strain (AID 153); conditions: S. cerevisiae mgt1 mutant growth inhibition, stronger effect = higher value
In short: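 Yeast mgt1 strain (DNA repair/cell-cycle alteration panel) exposed to compounds; growth inhibition measured relative to vehicle-treated controls.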

[4] = NCI Yeast Anticancer Drug Screen. Data for the rad50 strain (AID 155);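 further: 0% = growth of vehicle-only cultures of the same strain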; conditions: S. cerevisiae rad50 strain growth inhibition, stronger effect = higher value
In short: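 Compounds were tested on a yeast strain with an engineered DNA damage repair alteration; the reported value is growth inhibition normalised to vehicle treatment.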

[5] = NCI Yeast Anticancer Drug Screen. Data for the rad14 strain (AID 159);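 further: 0% = growth of vehicle-treated control cultures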; conditions: S. cerevisiae rad14 strain growth inhibition, stronger effect = higher value
In short: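 Compound-treated yeast with a defined DNA-repair lesion; growth inhibition normalised to vehicle-treated cultures.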

[6] = NCI Yeast Anticancer Drug Screen. Data for the sgs1 mgt1 strain (AID 161);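 further: 0% = growth of cultures given vehicle only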; conditions: S. cerevisiae sgs1 mgt1 strain, stronger effect = higher value
In short: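 Percent growth inhibition was derived by comparing compound-exposed mutant yeast with vehicle-exposed cultures. The strain carries alterations in DNA damage repair.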

[7] = NCI Yeast Anticancer Drug Screen. Data for the CLN2oe strain (AID 163);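 further: 0% = growth of vehicle-only control cultures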; conditions: S. cerevisiae CLN2oe strain, stronger effect = higher value
In short: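 Yeast cells carrying a defined cell-cycle control alteration were exposed to test compounds. Growth inhibition was scored against vehicle-treated control cultures.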

[8] = NCI Yeast Anticancer Drug Screen. Data for the cln2 rad14 strain (AID 165);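 further: 0% = growth equal to vehicle treated cultures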; conditions: S. cerevisiae cln2 rad14 strain, stronger effect = higher value
In short: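 Yeast carrying cln2 and rad14 alterations (cell cycle control and DNA damage repair) were exposed to compounds. Growth inhibition was measured against vehicle-treated controls.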

[9] = NCI Yeast Anticancer Drug Screen. Data for the bub3 strain (AID 167); conditions: S. cerevisiae bub3 mutant strain, stronger effect = higher value
In short: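 Growth of a checkpoint-deficient yeast mutant is measured after compound exposure. Values represent inhibition relative to vehicle.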

[10] = NCI Yeast Anticancer Drug Screen. Data for the wt2 strain (AID 169);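 further: 0% = growth of vehicle-treated yeast cultures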; conditions: S. cerevisiae wt2 strain growth inhibition, stronger effect = higher value
In short: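 Yeast cells were exposed to test compounds, and growth inhibition was measured relative to vehicle-treated controls.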

[11] = NCI Yeast Anticancer Drug Screen. Data for the mlh1 strain (AID 171);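 further: 0% = growth of vehicle-treated control cultures of the same strain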; conditions: S. cerevisiae mlh1 strain growth inhibition, stronger effect = higher value
In short: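 Yeast carrying a defined genetic alteration in DNA damage repair or cell cycle control were exposed to test compounds. Growth inhibition was measured relative to vehicle-treated controls.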

[12] = NCI Yeast Anticancer Drug Screen. Data for the sgs1 strain (AID 173);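 further: 0% = growth of vehicle-only control cultures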; conditions: S. cerevisiae sgs1 mutant, stronger effect = higher value
In short: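 Yeast mutant strains carrying defined defects in DNA damage repair or cell cycle control were exposed to test compounds. Growth inhibition was scored against vehicle-treated controls.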

[13] = NCI Yeast Anticancer Drug Screen. Data for the mlh1 rad18 strain (AID 175); conditions: S. cerevisiae mlh1 rad18 strain growth inhibition, stronger effect = higher value
In short: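 Growth inhibition of the yeast strain was measured after compound exposure and expressed relative to vehicle-treated controls. The strain carries defined defects in DNA damage repair.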

[14] = NCI Yeast Anticancer Drug Screen. Data for the rad18 strain (AID 177); conditions: S. cerevisiae rad18 mutant growth inhibition, stronger effect = higher value
In short: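 Yeast carrying a defined DNA damage repair alteration were exposed to compounds. Growth inhibition was expressed relative to vehicle-treated controls.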

[15] = NCI Yeast Anticancer Drug Screen. Data for the mec2-1 strain (AID 157); conditions: S. cerevisiae mec2-1 strain, stronger effect = higher value
In short: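 mec2-1 yeast strain, carrying an alteration in DNA damage repair or cell cycle control, was exposed to compounds; growth inhibition was measured relative to vehicle-treated controls.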

[16] = at 5.0 µM (retest, dose inferred, filed as 0.5)
[17] = at 50.0 µM (retest, dose inferred, filed as 5.0)

Measured: growth inhibition

O=C1OC(/C=C/c2ccccc2)Sc2ccccc21 (configuration not stated)
active: [9]; at 50.0 µM 89.3%
inactive: [1]; at 1.2 µM -3% | [1]; at 3.7 µM 0% | [1]; at 11.0 µM 1% | [1]; at 33.0 µM 2% | [1]; at 100.0 µM 8% | [2]; at 1.2 µM 5% | [2]; at 3.7 µM 5% | [2]; at 11.0 µM 13% | [2]; at 33.0 µM 18% | [2]; at 100.0 µM 23% | [3]; at 1.2 µM -1% | [3]; at 3.7 µM 2% | [3]; at 11.0 µM 4% | [3]; at 33.0 µM 10% | [3]; at 100.0 µM 44% | [4]; at 1.2 µM 3% | [4]; at 3.7 µM 4% | [4]; [16] -16% | [4]; at 11.0 µM 10% | [4]; at 33.0 µM 14% | [4]; [17] 1% | [4]; at 50.0 µM -0.5% | [4]; at 100.0 µM 27% | [5]; at 1.2 µM 1% | [5]; at 3.7 µM 0% | [5]; at 11.0 µM 4% | [5]; at 33.0 µM 12% | [5]; at 100.0 µM 23% | [6]; [16] 3% | [6]; [17] 7% | [6]; at 50.0 µM 30.9% | [7]; at 1.2 µM 0% | [7]; at 3.7 µM 2% | [7]; at 11.0 µM -1% | [7]; at 33.0 µM 3% | [7]; at 100.0 µM 17% | [8]; [16] -34% | [8]; [17] -47% | [8]; at 50.0 µM -26.9% | [9]; at 1.2 µM 5% | [9]; at 3.7 µM 11% | [9]; [16] 7% | [9]; at 11.0 µM 33% | [9]; at 33.0 µM 46% | [9]; [17] 50% | [9]; at 100.0 µM 62% | [10]; at 1.2 µM -2% | [10]; at 3.7 µM -8% | [10]; at 11.0 µM -2% | [10]; at 33.0 µM 1% | [10]; at 100.0 µM 10% | [11]; at 1.2 µM 1% | [11]; at 3.7 µM 3% | [11]; at 11.0 µM 7% | [11]; at 33.0 µM 12% | [11]; at 100.0 µM 26% | [12]; at 1.2 µM 0% | [12]; at 3.7 µM 2% | [12]; at 11.0 µM 6% | [12]; at 33.0 µM 12% | [12]; at 100.0 µM 25% | [13]; [16] 11% | [13]; [17] 27% | [13]; at 50.0 µM 32.9% | [14]; at 1.2 µM 1% | [14]; at 3.7 µM 4% | [14]; at 11.0 µM 7% | [14]; at 33.0 µM 19% | [14]; at 100.0 µM 43%

O=C1C=CC(=Nc2ccc3c(c2)Cc2cc(Cl)ccc2-3)O1
inactive: [1]; at 1.2 µM -3% | [1]; at 3.7 µM 10% | [1]; at 11.0 µM 56% | [3]; at 1.2 µM 2% | [3]; at 3.7 µM 20% | [3]; at 11.0 µM 68% | [4]; at 1.2 µM -1% | [4]; at 3.7 µM 24% | [4]; [16] 25% | [15]; at 1.2 µM 6% | [15]; at 3.7 µM 19% | [15]; [16] 34% | [15]; at 11.0 µM 68% | [5]; at 1.2 µM 10% | [5]; at 3.7 µM 32% | [7]; at 1.2 µM -1% | [7]; at 3.7 µM 3% | [7]; at 11.0 µM 23% | [9]; at 1.2 µM 4% | [9]; at 3.7 µM 12% | [9]; [16] 7% | [10]; at 1.2 µM 5% | [10]; at 3.7 µM 28% | [11]; at 1.2 µM 9% | [11]; at 3.7 µM 21% | [12]; at 1.2 µM 11% | [12]; at 3.7 µM 48% | [13]; [16] 32% | [14]; at 1.2 µM 10% | [14]; at 3.7 µM 36%
active: [1]; at 33.0 µM 99% | [1]; at 100.0 µM 98% | [2]; at 1.2 µM 78% | [2]; at 3.7 µM 90% | [2]; at 11.0 µM 98% | [2]; at 33.0 µM 99% | [2]; at 100.0 µM 96% | [3]; at 33.0 µM 99% | [3]; at 100.0 µM 99% | [4]; at 11.0 µM 78% | [4]; at 33.0 µM 99% | [4]; [17] 99% | [4]; at 50.0 µM 99.5% | [4]; at 100.0 µM 96% | [15]; at 33.0 µM 99% | [15]; [17] 100% | [15]; at 50.0 µM 99% | [15]; at 100.0 µM 98% | [5]; at 11.0 µM 91% | [5]; at 33.0 µM 99% | [5]; at 100.0 µM 97% | [7]; at 33.0 µM 98% | [7]; at 100.0 µM 97% | [9]; at 11.0 µM 96% | [9]; at 33.0 µM 99% | [9]; [17] 99% | [9]; at 50.0 µM 99.7% | [9]; at 100.0 µM 97% | [10]; at 11.0 µM 100% | [10]; at 33.0 µM 99% | [10]; at 100.0 µM 98% | [11]; at 11.0 µM 74% | [11]; at 33.0 µM 99% | [11]; at 100.0 µM 98% | [12]; at 11.0 µM 88% | [12]; at 33.0 µM 99% | [12]; at 100.0 µM 98% | [13]; [17] 99% | [13]; at 50.0 µM 84.2% | [14]; at 11.0 µM 95% | [14]; at 33.0 µM 99% | [14]; at 100.0 µM 97%
